# Casp7 inh – allosteric or competitive inhibitors of human caspase-7 | recombinant caspase-7, Ac-DEVD-AFC fluorescence rate | AID 889 | Potency, µM (doses to about 57.5 µM), without a hit: at the top dose activity change, negative = inhibition, usual class: inhibitors | actives 0.02% (n = 75,000) | P55210; active means well fitted inhibition curve with a large enough effect in the main read-out, with a control signal flat, not every such curve was filed as active; inconclusive means small, poorly fitted or top-dose-only effect, or a change in a side signal; further: % of control where 0% means no effect
# Caspase-1 inhib – caspase-1 (human) inhibition, allosteric or competitive; Potency, µM (doses to about 57.5 µM), without a hit: at the highest dose activity change, negative = inhibition, most hits filed as inhibitors; actives 0.03% (n = 75,000); P29466; Caspase-1 enzyme, Ac-WEHD-AFC fluorogenic rate;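 further: plate controls were vehicle for no effect and no substrate for full effect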
# TSHR ag – activates the human thyroid stimulating hormone receptor | P16473 | HEK293-CNG-TSHR cells (CNG channel as cAMP sensor), membrane potential dye, cAMP | Potency, µM (series often up to 57.1 µM), without a hit: at the top dose activation, actives largely listed as activators | actives 0.48% (n = 73,000) | AID 926; active means well fitted activation curve with a large enough effect in the main read-out, with a control signal flat, not every such curve was filed as active; inconclusive means small, poorly fitted or top-dose-only effect, or a change in a side signal; inactive means no such curve, though single readings can be large or run the other way; % of control where 0% means no effect;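 further: the control signal comes from parental cells without the receptor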
#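 HEK 293 cells stably expressing TSHR and a cAMP-gated CNG channel; parental CNG-only cells as counterscreen. Cells preloaded 60 min with membrane potential dye plus 100 uM RO 20-1724, then compound 30 min; fluorescence read at 590 nm.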
# HEK293 cAMP cs – parental HEK293 cAMP activation (counter-screen) | AID 938 | Potency, µM (doses to about 57.1 µM), without a hit: at the top dose activation, actives largely listed as activators | parental HEK293 CNG cAMP sensor, membrane potential fluorescence | actives 2.5% (n = 73,000); further: % of control where 0% means no effect; nearly all actives have a fitted effect of over 55% in size
#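 Parental HEK 293 cells stably expressing a cAMP-gated CNG channel were loaded with membrane potential dye containing 100 uM RO 20-1724 for 60 min. Compound added for 30 min; depolarization read as fluorescence intensity at 590 nm.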
# USP2a inh – USP2a (human) protease inhibition | O75604 | USP2a enzymatic assay, qHTS inhibition | Potency, µM (doses to about 38.3 µM), for inactives: top-dose activity change, negative = inhibition, actives largely listed as inhibitors | actives 0.1% (n = 60,000) | AID 927; further: nearly all actives have a fitted effect of over 60% in size
# Target sequence (O75604 whole entry, looked up): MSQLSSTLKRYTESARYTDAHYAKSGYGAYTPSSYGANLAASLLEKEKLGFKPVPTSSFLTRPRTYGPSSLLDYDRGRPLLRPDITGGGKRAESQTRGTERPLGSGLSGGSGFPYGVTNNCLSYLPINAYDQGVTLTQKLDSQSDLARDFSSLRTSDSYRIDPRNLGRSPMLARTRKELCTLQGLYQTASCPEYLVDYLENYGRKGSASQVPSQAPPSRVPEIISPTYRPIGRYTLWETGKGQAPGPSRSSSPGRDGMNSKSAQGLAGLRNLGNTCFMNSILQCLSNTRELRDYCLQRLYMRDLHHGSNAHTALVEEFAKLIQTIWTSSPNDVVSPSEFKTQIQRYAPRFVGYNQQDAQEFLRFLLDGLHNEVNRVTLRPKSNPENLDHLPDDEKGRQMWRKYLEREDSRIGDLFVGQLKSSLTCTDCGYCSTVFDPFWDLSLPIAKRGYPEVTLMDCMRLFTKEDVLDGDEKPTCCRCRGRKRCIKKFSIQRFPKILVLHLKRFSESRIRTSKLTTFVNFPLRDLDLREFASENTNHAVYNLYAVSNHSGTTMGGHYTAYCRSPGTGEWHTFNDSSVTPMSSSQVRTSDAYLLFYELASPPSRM
#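 20 nM USP2 core + cpd, 30 min RT; add 20 nM Ub-PLA2/20 uM NBD C6-HPC; read Ex460/Em535 at 0 h and 2.5 h. Normalized to NEM; qHTS curve fit/classification.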
# CRE Fsk mod – modulators of forskolin-stimulated CRE signaling in CHO cells. AID 662. Potency, µM (series often up to 38.2 µM), inactives show at the top dose activity change, negative = inhibition, hits mostly activators. CHO CRE-bla reporter (cAMP response element driving beta-lactamase), forskolin EC10, beta-lactamase ratio. actives 2.5% (n = 71,000); active means well fitted activation curve with a large enough effect in the signal ratio, with a control signal flat, not every such curve was filed as active; inconclusive means small, poorly fitted or top-dose-only effect, or effect the other way, or a change in a side signal; the % refers to the signal ratio; further: % of control where 0% means no effect
#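 Modulation of forskolin signalling: compounds in titration series added with EC10 NKH 477 to CHO cells carrying a CRE-driven beta-lactamase reporter, 3 h, 37C. CCF4 FRET ratio (460/530 nm, ex 405 nm) gives %activity and AC50.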
# * marks the source's active call; other numbers are inactive results; ? = inconclusive; . = no result given; [ ] = remark or other dose. Only some compounds are listed: those with a hit (about 5% of all), similar ones and a draw of the others. Unless noted, the call rests on the fitted dose curve; in most records, active means well fitted curve in the direction sought with a large enough effect; inconclusive means small, poorly fitted or top-dose-only effect, or another doubt; inactive means no such curve, though single readings can be large; an effect the other way counts as inactive or inconclusive. Potency means the concentration at half of the fitted maximal effect.
SMILES,Casp7 inh,Caspase-1 inhib,TSHR ag,HEK293 cAMP cs,USP2a inh,CRE Fsk mod
CCCN1Cc2cccc(C(=O)Nc3ccc4c(c3)OCO4)c2C1=O,-2%,-4%,?,?,42%,?
CCCS(=O)(=O)N1CCN(C(=O)c2cccnc2)CC1,3%,0%,1%,-2%,.,.
CCc1nnc(NC(=O)CSc2nnc(-c3ccccc3OC)n2-c2ccccc2)s1,0%,-1%,?,10µM*,19%,7%
CN[C@@H](CC(C)C)C(=O)N[C@@H]1C(=O)N[C@H](CC(N)=O)C(=O)N[C@H]2C(=O)N[C@H]3C(=O)N[C@H](C(=O)N[C@H](C(=O)O)c4cc(O)cc(O)c4-c4cc3ccc4O)[C@H](O)c3ccc(c(Cl)c3)Oc3cc2cc(c3O[C@@H]2O[C@@H](CO)[C@@H](O)[C@@H](O)[C@H]2O[C@H]2C[C@](C)(N)[C@H](O)[C@H](C)O2)Oc2ccc(cc2Cl)[C@@H]1O,2%,2%,?,?,-15%,0%
NS(=O)(=O)c1ccc(C(=O)O)cc1,0%[11.5 µM],-1%[11.5 µM],1%[11.4 µM],23%[11.4 µM],.,11%[7.6 µM]
CCCn1c(-c2ccc(F)cc2)nc2c(NCCN3CCCC3)nc(C)nc21,1%,2%,?,?,.,6%
Cc1ccc(C(C(=O)NC(C)(C)C)N(CC2CCCO2)C(=O)Cn2nnc(-c3ccc(C)o3)n2)cc1 (stereo unspecified),-2%,-4%,?,25µM*,29%,-2%
COc1ccc(Nc2cc(C)nc3ncnn23)c(OC)c1,-1%,0%,3%,-1%,.,14%
O=S(=O)(O)c1cc(O)c2c(N=Cc3ccccc3O)cc(S(=O)(=O)O)cc2c1,-4%[11.5 µM],-10%[11.5 µM],-1%[11.4 µM],-6%[11.4 µM],.,?
Cc1ccc(-c2nnc(SCc3ccccc3F)o2)cc1,-5%,-3%,?,?,-23%,10%
COc1ccccc1OC[C@H](O)CN1CCN(CC(=O)Nc2c(C)cccc2C)CC1,2%,-1%,?,?,4%,-4%
Cn1c(C(=O)NCCC2=CCCCC2)cc2c(=O)n3ccccc3nc21,?,.,7%,8%,5%,1.6µM*
COCCn1c(SCC(=O)N2CCCc3ccccc32)nc2ccccc2c1=O,5%,-2%,?,20µM*,11%,?
O=S(=O)(c1ccccc1)N1CCC2(CCCN(c3cccc(-c4ccccc4)c3)C2)CC1,-1%,-2%,2%,14%,112%,1%
O=c1ccn([C@H]2O[C@H](CO)[C@@H](O)[C@@H]2O)c(=O)[nH]1,.,.,6%,-3%,.,16%
CC1CCN(CC[C@@H]2CCCN2S(=O)(=O)c2cccc(O)c2)CC1,-1%,1%,15%,8%,2%,-7%
COc1cccc(Cn2c(=O)c(-c3cccs3)nc3cnc(OCc4ccccc4)nc32)c1,?,.,?,?,274%,1.3µM*
NCCNS(=O)(=O)c1ccc(N)cc1,4%[11.5 µM],-1%[11.5 µM],-3%[11.4 µM],-2%[11.4 µM],.,13%[7.6 µM]
Cc1nc2ccccc2n1-c1nc(-c2ccco2)cc(C(F)(F)F)n1,-2%,1%,?,3.2µM*,17%,-5%
O=C(O)c1ccc2c3c1cccc3c(=O)n1c3ccccc3nc21,?,.,2%,-5%,.,5µM*
COc1ccc(CNC(=O)c2cc(-c3cccc(OC)c3)on2)cc1,-2%,0%,21%,26%,.,-5%
CCCCC(C=O)CC (stereo unspecified),-2%,-4%,?,?,.,-3%
CC(C)CC(c1nnnn1C(C)(C)C)N1CCN(C2CCCC2)CC1 (stereo unspecified),0%,-1%,?,13µM*,0%,-2%
Cc1ccc(-c2nc(C(=O)NC3CCCCCC3)no2)cc1,-4%,1%,?,20µM*,.,9%
CCNc1nc(C)c2cc(Br)c(=O)n(CC)c2n1,-1%,-2%,1%,-3%,1%,1µM*
SMILES,Casp7 inh,Caspase-1 inhib,TSHR ag,HEK293 cAMP cs,USP2a inh,CRE Fsk mod
N#CCCn1c(=O)c(-c2cccs2)nc2cnc(N3CCNCC3)nc21,?,.,-1%,-2%,270%,?
Nc1c(C(=O)NCCN2CCOCC2)c2nc3ccccc3nc2n1-c1cccc(F)c1,?,.,13%,26%,39%,7.9µM*
CCNc1ncc2nc(-c3cn(C)c4ccccc34)c(=O)n(CCC#N)c2n1,?,?,5%,-4%[2.29 µM],224%,4µM*
C=CCn1c(NCc2ccccc2)nc2ccccc21,2%,-1%,16%,16%,0%,-1%
CCNc1ncc2nc(C)c(=O)n(CCC#N)c2n1,?,.,-2%,1%,-1%,13µM*
Cc1ccc(-n2c(=O)c(C#N)cc3c(=O)n4ccccc4nc32)cc1,?,.,0%,-2%,5%,2.5µM*
COc1c2occc2c(OC)c2c(=O)cc(C)oc12,1%,-1%,-10%[25.6 µM],1%[25.6 µM],-13%,7.9µM*
N#Cc1c(-c2ccco2)c2c([nH]c1=S)CCCC2,-26%,?,4%,-1%,13µM*,5%
Cc1ccc(C(=O)[C@@H]2[C@@H]3[C@@H](C(=O)[C@@H]4OC[C@H]3O4)[C@@H]3C=Cc4ccccc4N23)cc1,.,.,-2%,-8%,.,?
CC(C)OC(=O)c1cn(-c2ccccc2)nc1-c1ccco1,-3%,-2%,25µM*,18%,34%,11%
CCN1C(=O)[C@@H]2[C@H]3C(=CC[C@H]2C1=O)C(=O)[C@H]1OC1[C@H]3O (stereo partly specified),-14%[11.5 µM],-10%[11.5 µM],-8%[11.4 µM],6%[11.4 µM],.,.
C=CCn1c(SCc2ccc(C#N)cc2)nnc1-c1cccc(OC)c1,1%,-1%,?,3.2µM*,12%,5%
CC1CN(C(=O)c2cccs2)CCN1C(=O)c1cccs1 (stereo unspecified),-1%,-1%,?,32µM*,-6%,21%
COC(=O)NC(c1cccc(C)c1)C(C(C)=O)C(=O)OC (stereo unspecified),3%[11.5 µM],-8%[11.5 µM],-5%[11.4 µM],3%[11.4 µM],.,.
C[C@@H](C(=O)O)[C@H]1C[C@]1(C)[C@H](NC(=O)OCc1ccccc1)c1ccccc1,0%,1%,?,?,.,3%
COc1ccc(CNc2cc(C)nc3ncnn23)c(OC)c1,-2%,2%,?,4µM*,10%,25%
COc1ccc(CNc2cc(-c3ccccc3OC)ncn2)c(OC)c1,-6%,-5%,?,?,138%,?
O=C(NC1CCCCC1)NC1CCN(S(=O)(=O)Cc2ccccc2)CC1,1%,0%,-18%,9%,-23%,1%
CN(C)CCCNCCCN,0%,2%,-14%,-27%,.,-15%
COC(=O)N1CCC[C@@]2(CCN(C(=O)Nc3cccc(F)c3)C2)C1,0%,-4%,?,7.9µM*,1%,0%
Oc1cc(O)c2c(c1)O[C@@H](c1ccc(O)c(O)c1)[C@H](O[C@@]1(c3cc(O)c(O)c(O)c3)Oc3cc(O)cc(O)c3[C@H](O)[C@@H]1O)C2,-17%[11.5 µM],-1%[11.5 µM],8%[11.4 µM],6%[11.4 µM],.,-7%[7.6 µM]
Cc1ccc(S(=O)(=O)N2CCN(S(=O)(=O)N(C)C)CC2)cc1,1%,-1%,3%,1%,-5%,?

# Compound activity from PubChem BioAssay.
